Structures can show the parent of a compound that is named as a salt.
System: Saccharomyces cerevisiae BY4741 SeMeCo community
Test: z-score of subpopulation abundance vs DMSO median, subpopulation auxotrophic for HLM; higher = larger share of this subpopulation than in DMSO controls
Conditions: 10 µM; 24 h; SM minimal medium; subpopulation (auxotrophy): HLM
Procedure: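 Fluorescent four-plasmid SeMeCo (self-establishing metabolically cooperating S. cerevisiae BY4741 community; plasmids pH-mRuby2, pL-mWasabi, pU-eCFP, pM-TagRFP657) was grown 24 h in minimal SM medium with each Selleck FDA-approved drug at 10 µM in 384-well plates. Cells were fixed and imaged by high-content confocal microscopy. For each auxotrophic subpopulation (and the prototroph), a z-score gives the deviation from the DMSO vehicle-control population median.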

| Structure (SMILES) | z-score of subpopulation abundance |
| --- | --- |
| Cc1ccc(-c2cc(C(F)(F)F)nn2-c2ccc(S(N)(=O)=O)cc2)cc1 [Celecoxib] | -0.37 |
| C[C@@H](O)[C@H]1C(=O)N2C(C(=O)OCOC(=O)C(C)(C)C)=C(SC3CN(C4=NCCS4)C3)[C@H](C)[C@H]12 [Tebipenem Pivoxil] | -0.55 |
| CC(C)[N+]1(C)[C@@H]2CC[C@H]1C[C@@H](OC(=O)C(CO)c1ccccc1)C2 (stereo not given in full) [Ipratropium Bromide] | -0.71 |
| C#C[C@]1(O)CC[C@H]2[C@@H]3CCC4=CC(=O)CC[C@@H]4[C@H]3CC[C@@]21CC [Levonorgestrel] | -0.96 |
| CC[N+](CC)(CC)CC [Tetraethylammonium bromide] | -0.06 |
| CC(=O)[O-].[K+] [Potassium acetate] | -0.9 |
| O=c1[nH]c(=O)n([C@H]2C[C@H](O)[C@@H](CO)O2)cc1/C=C/Br [Brivudine] | -1.12 |
| COc1ccc2cc(CCC(C)=O)ccc2c1 [Nabumetone] | -0.91 |
| Cc1cc(O)cc(C)c1Cl [Chloroxylenol] | 0.76 |
| CC(=O)N[C@H]1[C@H]([C@H](O)[C@H](O)CO)OC(C(=O)O)=C[C@@H]1NC(=N)N [Zanamivir] | 0.19 |
| COC(=O)C1=C(C)NC(C)=C(C(=O)OC2CCCN(Cc3ccccc3)C2)C1c1cccc([N+](=O)[O-])c1 (stereo not given) [Benidipine HCl] | 0.06 |
| O=C1CC2(CCCC2)CC(=O)N1CCCCN1CCN(c2ncccn2)CC1 [Buspirone HCl] | -0.1 |
| CC(C(=O)O)c1ccc(C(=O)c2cccs2)cc1 (stereo not given) [Suprofen] | -0.28 |
| COCC(=O)Nc1cc(Sc2ccccc2)ccc1N=C(NC(=O)OC)NC(=O)OC [Febantel] | 0.64 |
| CCOC(=O)C1=C(C)NC(C)=C(C(=O)OC)C1c1cccc([N+](=O)[O-])c1 (stereo not given) [Nitrendipine] | -0.87 |
| O=C(O)CCC(=O)c1ccc(-c2ccccc2)cc1 [Fenbufen] | 0.59 |
| CN1CCC(=C2c3ccccc3C=Cc3ccccc32)CC1 [Cyproheptadine hydrochloride] | -0.45 |
| CN[C@H]1CC[C@@H](c2ccc(Cl)c(Cl)c2)c2ccccc21 [Sertraline HCl] | -0.66 |
| O=C1C(N(CO)C(=O)NCO)N(CO)C(=O)N1CO (stereo not given) [Diazolidinyl urea] | -0.27 |
| CN(C)CCCN1c2ccccc2CCc2ccc(Cl)cc21 [Clomipramine HCl] | 0.29 |

| Structure (SMILES) | z-score of subpopulation abundance |
| --- | --- |
| CC[C@@H]1/C=C(\C)C[C@H](C)C[C@H](OC)[C@H]2O[C@@](O)(C(=O)C(=O)N3CCCC[C@H]3C(=O)O[C@H](/C(C)=C/[C@@H]3CC[C@H](Cl)[C@H](OC)C3)[C@H](C)[C@@H](O)CC1=O)[C@H](C)C[C@@H]2OC [Pimecrolimus] | 2.14 |
| N[C@@H]1CN(c2c(F)cc3c(=O)c(C(=O)O)cn([C@@H]4C[C@@H]4F)c3c2Cl)CC12CC2 [Sitafloxacin Hydrate] | -0.5 |
| Nc1nc(/C(=C/CC(=O)O)C(=O)N[C@@H]2C(=O)N3C(C(=O)O)=CCS[C@H]23)cs1 [Ceftibuten dihydrate] | 0.65 |
| O=C1NC(=O)C(c2ccccc2)(c2ccccc2)N1 [Phenytoin] | -0.09 |
| O=C1c2c(O)ccc(O)c2C(=O)c2c(NCCNCCO)ccc(NCCNCCO)c21 [Mitoxantrone 2HCl] | -2.5 |
| C[C@@H](O)[C@H]1C(=O)N2C(C(=O)O)=C(S[C@@H]3CN[C@H](C(=O)N(C)C)C3)[C@H](C)[C@H]12 [Meropenem] | -0.34 |
| CCN(CC)CCOc1ccc2c(c1)C(=O)c1cc(OCCN(CC)CC)ccc1-2 [Tilorone dihydrochloride] | 0.21 |
| NC(=NCCCCCCN=C(N)N=C(N)Nc1ccc(Cl)cc1)N=C(N)Nc1ccc(Cl)cc1 [Chlorhexidine?2HCl] | 0.93 |
| CC[C@H]1OC(=O)C[C@@H](O)[C@H](C)[C@@H](O[C@@H]2O[C@H](C)[C@@H](O)[C@H](N(C)C)[C@H]2O)[C@@H](CCN2C[C@H](C)C[C@H](C)C2)C[C@@H](C)C(=O)/C=C/C(C)=C/[C@@H]1CO[C@@H]1O[C@H](C)[C@@H](O)[C@@H](OC)[C@H]1OC [Tilmicosin] | 0.13 |
| COc1cc([C@@H]2c3cc4c(cc3[C@@H](O[C@@H]3O[C@@H]5CO[C@@H](C)O[C@H]5[C@H](O)[C@H]3O)[C@H]3COC(=O)[C@H]23)OCO4)cc(OC)c1O [Etoposide] | 0.66 |
| CCC1(C)CC(=O)NC1=O (stereo not given) [Ethosuximide] | 0.8 |
| CCC[S+]([O-])c1ccc2[nH]c(NC(=O)OC)nc2c1 (stereo not given) [Albendazole Oxide] | -0.85 |
| CCCCN1CCCC[C@H]1C(=O)Nc1c(C)cccc1C [Levobupivacaine HCl] | -0.93 |
| CCC(C)n1ncn(-c2ccc(N3CCN(c4ccc(OCC5COC(Cn6cncn6)(c6ccc(Cl)cc6Cl)O5)cc4)CC3)cc2)c1=O (stereo not given) [Itraconazole] | 12.5 |
| C[N+]1(C)CCC(=C(c2ccccc2)c2ccccc2)CC1 [Diphemanil Methylsulfate] | -0.02 |
| CC1(C)[C@H](C(=O)O)N2C(=O)C[C@H]2S1(=O)=O [Sulbactam] | -1.04 |
| C[C@@H](O)[C@H]1C(=O)N2C(C(=O)O)=C(S[C@@H]3CN[C@H](C(=O)N(C)C)C3)[C@H](C)[C@H]12 [Meropenem Trihydrate] | 0.4 |
| COC(=O)Nc1nc2cc(C(=O)c3ccc(F)cc3)ccc2[nH]1 [Flubendazole] | -0.42 |
| CO[C@H]1C[C@@H]2CC[C@@H](C)[C@@](O)(O2)C(=O)C(=O)N2CCCC[C@H]2C(=O)O[C@H]([C@H](C)C[C@@H]2CC[C@@H](O)[C@H](OC)C2)CC(=O)[C@H](C)/C=C(\C)[C@@H](O)[C@@H](OC)C(=O)[C@H](C)C[C@H](C)/C=C/C=C/C=C/1C [Rapamycin (Sirolimus)] | 16 |
| OCCN(CCO)c1nc(N2CCCCC2)c2nc(N(CCO)CCO)nc(N3CCCCC3)c2n1 [Dipyridamole] | 11.4 |
